Data on 11 molecules can be found in PubChem BioAssay.

Values without a mark were called inactive. Activity calls are given as the source filed them.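 The calls were made as follows: active = normalized viability below 100% at a tested concentration; inactive = the rest.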

The assay is described as follows: ovarian cancer cell viability with rucaparib, profiling panel, oncology-focused library, rucaparib conditional (AID 1508598). The following applies: patient-derived ovarian cancer cells, CellTiter-Glo viability, 144 h; at 0.00488 µM; OCI-P5x cells; without rucaparib; active compounds read low.
For the molecule `CC1(C)CNc2cc(NC(=O)c3cccnc3NCc3ccncc3)ccc21`, the viability was 104%. Regarding `O=C(Nc1ccccc1-c1cn2c(CN3CCNCC3)csc2n1)c1cnc2ccccc2n1`, the viability is 114%. For `Cc1cnc(NC(=O)Nc2cc(Br)c(C)cc2OC[C@@H]2CNCCO2)cn1`, the viability was 109%. As to `N#Cc1c(NC(=O)c2cccc3ccccc23)sc2c1CCCC2`, the viability is 97.3% (active).

In the case of `COc1ccc(-c2ccc3c(N4CCOC[C@@H]4C)nc(N4CCOC[C@@H]4C)nc3n2)cc1CO`, the viability was 91% (active). With `Nc1nc(Nc2ccc(S(N)(=O)=O)cc2)nn1C(=O)c1c(F)cccc1F`, the viability is 94.4% (active).

As for `Cc1ccc(F)c(NC(=O)Nc2ccc(-c3cccc4[nH]nc(N)c34)cc2)c1`, the viability was 97.7% (active). Take `COc1ccc(-c2ccc3c(N4CCOCC4)nc(N4C[C@@H](C)O[C@@H](C)C4)nc3n2)cc1CO`: the viability is 107%. As to `N#CCNC(=O)c1ccc(-c2ccnc(Nc3ccc(N4CCOCC4)cc3)n2)cc1`, the viability is 96.8% (active). On to `COC(=O)c1ccc2c(C(=Nc3ccc(N(C)C(=O)CN4CCN(C)CC4)cc3)c3ccccc3)c(O)[nH]c2c1`, for which the viability is 104%. Take `COc1cc2nccc(Oc3ccc(NC(=O)Nc4cc(C)on4)c(Cl)c3)c2cc1OC`: the viability is 93.9% (active).
